ChEMBL document CHEMBL3433997, “St. Jude Leishmania screening dataset” (2016)

Legend:
Format in all cases: functional
[1] = target: Solute carrier family 2, facilitated glucose transporter member 1 (Homo sapiens) (UniProt P11166); assay: ST_JUDE_LEISH: Cytotoxicity at 2uM final concentration against transgenic Leishmania Mexicana promastigotes LmGLUT1 that are glucose transport deficient and complemented with the human glucose transporter GLUT1. Activity is measured by DNA content using SYBR green in vitro
Sequence of Solute carrier family 2, facilitated glucose transporter member 1 (Homo sapiens) (P11166 whole entry): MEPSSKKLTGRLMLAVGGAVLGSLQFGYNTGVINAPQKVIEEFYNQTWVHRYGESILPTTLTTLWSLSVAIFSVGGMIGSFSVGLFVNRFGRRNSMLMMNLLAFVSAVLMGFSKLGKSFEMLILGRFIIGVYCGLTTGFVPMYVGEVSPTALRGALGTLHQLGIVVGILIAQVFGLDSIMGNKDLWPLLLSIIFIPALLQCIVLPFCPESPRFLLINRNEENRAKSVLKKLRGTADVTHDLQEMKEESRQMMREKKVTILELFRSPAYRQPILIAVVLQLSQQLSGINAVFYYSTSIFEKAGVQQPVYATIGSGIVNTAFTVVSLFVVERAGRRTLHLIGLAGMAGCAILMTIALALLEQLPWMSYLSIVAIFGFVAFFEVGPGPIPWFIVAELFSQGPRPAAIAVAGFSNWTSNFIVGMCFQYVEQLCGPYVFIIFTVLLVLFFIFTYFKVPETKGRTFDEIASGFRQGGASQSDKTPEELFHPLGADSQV

[2] = target: Hexose transporter 1 (Plasmodium falciparum) (UniProt O97467); assay: ST_JUDE_LEISH: Cytotoxicity at 2uM final concentration against transgenic Leishmania Mexicana promastigotes LmPfHT that are glucose transport deficient and complemented with the Plasmodium falciparum hexose transporter. Activity is measured by DNA content using SYBR green in vitro
[3] = target: Glucose transporter (Leishmania mexicana) (UniProt O61059); assay: ST_JUDE_LEISH: Cytotoxicity at 2uM final concentration against transgenic Leishmania Mexicana promastigotes LmGT2 that are glucose transport deficient and complemented with the L. Mexicana glucose transporter 2. Activity is measured by DNA content using SYBR green in vitro

In the case of Cc1cccc(Cn2c(C(N)=O)nn(-c3ccc([N+](=O)[O-])cc3C#N)c2=S)c1, the inhibition [1] is reported as 11.5%, the inhibition [2] is reported as 11.7% and the inhibition [3] is reported as 11.7%.

Work on O=C(Nc1ccc(-c2csc(-c3nc4ccccc4[nH]3)c2)cc1)Nc1ccc(Cl)c(Cl)c1 yielded an inhibition [1] of 1.35%, an inhibition [2] of 1.35% and an inhibition [3] of -1.48%.

COc1ccc(NC(=O)NC2CCN(c3ccnc4cc(Cl)ccc34)C2)cc1 (stereo not drawn) gave an inhibition [1] of 4.89%, an inhibition [2] of 2.85% and an inhibition [3] of 1.86%.

Compound COc1cc(OC)cc(-c2nnc(Sc3ccc(C#N)c([N+](=O)[O-])c3)n2C)c1 has an inhibition [1] of 9.51%, an inhibition [2] of 6.92% and an inhibition [3] of 5.47%.

Work on N#CC(c1ccc(Br)cc1)c1ccc2c(C(F)(F)F)cc(C(F)(F)F)nc2n1 (stereo not drawn) yielded an inhibition [1] of 4.94%, an inhibition [2] of 4.44% and an inhibition [3] of 0.48%.

For CCC[C@@H]([C@@H](CC(C)C)C(=O)N[C@@H](CCCNc1nccc(C(F)(F)F)n1)C(=O)Nc1nccs1)N(O)C=O, the inhibition [1] was 3.82%, the inhibition [2] was 4.8% and the inhibition [3] was 3.22%.

COc1ccc2ncc(F)c(CCN3CC(O)C(CNCc4ccc5c(n4)NC(=O)CS5)C3)c2c1 (stereo not drawn) gave an inhibition [1] of 1.08%, an inhibition [2] of 1.93% and an inhibition [3] of 2.84%.

In the case of O=C(NCCN1CCN(S(=O)(=O)c2ccc(OC3CCNCC3)c(Br)c2)CC1)c1ccc(Cl)c(Cl)c1, the inhibition [1] is reported as 3.33%, the inhibition [2] is reported as 3.46% and the inhibition [3] is reported as 4.49%.

With Cc1ccc2ncc(Cl)c(CCN3CCC(NCc4ccc5c(n4)NC(=O)CS5)CC3)c2n1 the inhibition [1] was 3.75%, the inhibition [2] was 4.54% and the inhibition [3] was 2.85%.

CCOC(=O)CNCC(=O)c1ccc(OCc2ccccc2)cc1 was tested, and the inhibition [1] was 1.94%, the inhibition [2] was 0.64% and the inhibition [3] was 2.44%.

CCNc1cc(C(=O)N[C@@H](Cc2ccccc2)[C@H](O)CNC2CCC(C)(C)C2)cc(N2CCCCS2(=O)=O)c1 (stereo partly drawn) gave an inhibition [1] of 2.05%, an inhibition [2] of 2.29% and an inhibition [3] of 2.37%.

Compound C=CCN(c1ccc(OC)cc1)S(=O)(=O)c1ccc(Cl)c(C(=O)Nc2cccc(C#N)c2)c1 has an inhibition [1] of -1.28%, an inhibition [2] of 4.89% and an inhibition [3] of 4.17%.

In the case of Cc1[nH]c(C)c(-c2ccc(-c3ccc(F)cc3)nc2)c(=O)c1Br, the inhibition [1] is reported as 0.98%, the inhibition [2] is reported as 1.82% and the inhibition [3] is reported as 1.04%.

CS(=O)(=O)c1ccc(CNCc2ccc(-c3cccc(-c4nc5cc(F)ccc5[nH]4)c3)cc2)cc1 gave an inhibition [1] of 3.3%, an inhibition [2] of 1.83% and an inhibition [3] of 2.88%.

COc1ccccc1C1CC(c2ccc(Br)cc2)=NN1C(=O)c1ccccc1 (stereo not drawn) gave an inhibition [1] of 2.83%, an inhibition [2] of 2.02% and an inhibition [3] of 0.92%.

CC(C)CCNC(=N)Nc1ccc(OCCCCCOc2ccc(NC(=N)NCCC(C)C)cc2)cc1 was tested, and the inhibition [1] was 6.46%, the inhibition [2] was 3.87% and the inhibition [3] was -1.73%.

O=C(NCCN1CCCC1)c1cccc(Nc2nccc(Nc3ccc(Oc4ccccc4)cc3)n2)c1 gave an inhibition [1] of 2.86%, an inhibition [2] of 3.85% and an inhibition [3] of 2.53%.

Cc1cc(NCCC(=O)NCCc2ccccc2)nc(NCCc2ccc(F)cc2)n1 showed an inhibition [1] of 2.76%, an inhibition [2] of 3.87% and an inhibition [3] of 2.22%.

For CCCCCCCN(Cc1ccc(OC(C)(C)C(=O)OCC)cc1)C(=O)Cc1ccc(F)cc1F, the inhibition [1] was 2.17%, the inhibition [2] was 1.8% and the inhibition [3] was 2.23%.

COc1ccc(NC(=O)[C@H](CC(C)C)Nc2cc(C)nc(NCc3ccccc3C)n2)cc1 showed an inhibition [1] of 1.76%, an inhibition [2] of 2.18% and an inhibition [3] of 0.33%.

CC(Nc1ccc2c(c1)CCC2)C(=O)Nc1cc(C(F)(F)F)ccc1N1CCOCC1 (stereo not drawn) was tested, and the inhibition [1] was 14.7%, the inhibition [2] was 16.9% and the inhibition [3] was 11.1%.

For Cc1ccc2c(c1)c(-c1ccccc1)c(-c1ccccc1)n2CC(O)CN1CCN(CC=Cc2ccccc2)CC1 (stereo not drawn), the inhibition [1] was 0.38%, the inhibition [2] was 1.97% and the inhibition [3] was 0.7%.

For Cn1nc(-c2cccc(CNCCc3cccs3)c2)c2cnc(NC3CCCC3)nc21, the inhibition [1] was 5.58%, the inhibition [2] was 5.16% and the inhibition [3] was 5.1%.

Oc1ccccc1CN1CCC2(CCCN(Cc3ccccc3F)C2)C1 (stereo not drawn) gave an inhibition [1] of 2.03%, an inhibition [2] of -1.06% and an inhibition [3] of 1.57%.

CC(=O)Nc1ccc(C(=O)Nc2cccc(-c3ccc(-c4nc5cc(F)ccc5[nH]4)s3)c2)cn1 showed an inhibition [1] of 0.96%, an inhibition [2] of 1.55% and an inhibition [3] of 2.75%.

c1ccc2[nH]c(-c3ccc(-c4ccc(CN5CCCCC5)cc4)cc3)nc2c1 gave an inhibition [1] of 18.2%, an inhibition [2] of 12.9% and an inhibition [3] of 10.6%.
